Source: PubChem (several laboratories)
Most compounds without a hit are left out; they make up all but 10% or so of the library.
Lmaj promast = Leishmania major promastigote growth inhibition, primary screen. actives 9% (n = 200,000). inhibition, % at 10 µM. Leishmania major promastigotes, resazurin fluorescence viability; in the data active = inhibition above about 50%;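 note: promastigotes grown with compound for 44 hours at 28 °C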
Insulin prom inh = inhibitors of insulin promoter-driven GFP, primary screen, imaging, TRM-6 cells (human fetal islet line), eGFP reporter, cell count | actives 0.9% (n = 130,000) | inhibition, % at 2 µM | reporter expression induced with tamoxifen;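 active = inhibition above the mean plus 3 SD, with well images judged a real hit on visual review, cut at about 60% in these data, passing the limit was not always enough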
ROMK mod = ROMK potassium channel modulators, primary screen, cell-based, thallium flux, MLSMR library; B-score at 10 µM; ATP-sensitive inward rectifier potassium channel 1 (Homo sapiens), P48048; actives 2% (n = 130,000); Tet-inducible ROMK, thallium flux fluorescence; actives lie on both sides;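 active = signal ratio slope over the read window, or its plate-corrected B-score, at least 3 SD from the plate mean, either direction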;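 note: B-score of the F/F0 ratio slope over 7 to 12 s after thallium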
PTEN del growth = growth suppression of PTEN-null HCT116, primary screen, cell-based, CellTiter-Glo; HCT116 PTEN-null viability, 60 h; stronger effect = lower value; viability, % at 10 µM; actives 1.2% (n = 140,000);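 active = viability at or below a set limit, 4 SD under the median of all tested compounds, cut at about 3.7% in these data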;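 note: PTEN knockout HCT116 line with beta catenin targeted HCT116 as companion control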
bCat KO growth = primary screen for growth suppressors in beta-catenin knockout HCT116 cells (colon tumor, human). HCT116 beta-catenin knockout viability, CellTiter-Glo, 60 h; stronger effect = lower value. viability, % at 10 µM. actives 1.5% (n = 140,000);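 active = viability at or under a set limit, the compound median less 4 SD, cut at about 6% in these data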;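 note: 0% = Hyamine 1622 control at 20 µM and 100% = untreated cell control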
p97 ATPase inh = inhibitors of human p97 ATPase, primary screen, biochemical; Transitional endoplasmic reticulum ATPase (Homo sapiens), P55072; recombinant p97 ATPase, Kinase-Glo ATP luminescence, 3 h; inhibition, % at 8 µM; actives 0.42% (n = 220,000); AID 1481, 2009; in the data active = inhibition above about 15%;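 note: 0% = DMSO vehicle and 100% = wells lacking enzyme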
Target sequence (P55072 whole entry, looked up): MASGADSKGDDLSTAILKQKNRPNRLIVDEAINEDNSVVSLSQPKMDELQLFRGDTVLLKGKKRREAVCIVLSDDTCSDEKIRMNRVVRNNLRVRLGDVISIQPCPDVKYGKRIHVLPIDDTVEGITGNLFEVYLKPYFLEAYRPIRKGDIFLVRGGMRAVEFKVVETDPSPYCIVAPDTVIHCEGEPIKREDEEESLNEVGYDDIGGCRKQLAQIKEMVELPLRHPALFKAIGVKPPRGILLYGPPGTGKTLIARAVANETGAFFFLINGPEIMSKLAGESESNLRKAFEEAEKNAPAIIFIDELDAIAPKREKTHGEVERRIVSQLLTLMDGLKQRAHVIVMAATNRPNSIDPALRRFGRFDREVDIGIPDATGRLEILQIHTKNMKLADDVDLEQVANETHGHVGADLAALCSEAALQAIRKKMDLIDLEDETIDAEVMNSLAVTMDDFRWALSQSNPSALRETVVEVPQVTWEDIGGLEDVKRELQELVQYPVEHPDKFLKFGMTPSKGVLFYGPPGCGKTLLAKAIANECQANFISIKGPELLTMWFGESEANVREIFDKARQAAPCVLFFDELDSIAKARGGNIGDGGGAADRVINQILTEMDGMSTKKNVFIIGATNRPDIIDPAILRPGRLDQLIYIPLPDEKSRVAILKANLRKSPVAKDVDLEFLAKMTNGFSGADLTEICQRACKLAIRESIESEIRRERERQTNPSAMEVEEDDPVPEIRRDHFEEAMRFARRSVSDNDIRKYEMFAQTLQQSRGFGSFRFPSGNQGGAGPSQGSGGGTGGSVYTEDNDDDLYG
Starred values were filed as active, the others as inactive; . = no result shown.

SMILES | Lmaj promast | Insulin prom inh | ROMK mod | PTEN del growth | bCat KO growth | p97 ATPase inh
O=C(CN1CCN(c2ccccn2)CC1)N1c2ccccc2Sc2ccc(C(F)(F)F)cc21 | 68* | 38 | . | 66 | 49 | 0
O=C(CSc1nc(-c2ccc(F)cc2)cc(C(F)(F)F)n1)Nc1ccc2c(c1)OCO2 | 28 | 13 | . | 93 | 91 | 1
COc1ccc(NC(=O)c2cccnc2Nc2ccc(OC)cc2)cc1 | 76* | 74* | . | 75 | 83 | -6
CC1(C)Cc2c(C#N)c(N3CCN(C(=O)c4ccco4)CC3)nc(-c3ccco3)c2CS1 | 19 | 20 | 2 | 74 | 85 | 2
COc1ccc(S(=O)(=O)N2CCCC(C(=O)NCCC(C)C)C2)cc1 (stereo unspecified) | -3 | . | -0.89 | . | . | 1
O=C(CSc1nnc(-c2cccnc2)n1-c1ccc(SC(F)F)cc1)N1CCCc2ccccc21 | 88* | 29 | . | 97 | 91 | 1
O=C(CNC(=O)c1ccccc1C(=O)O)c1ccccc1 | 6 | 78* | . | 112 | 95 | 2
O=S(=O)(N/N=C/c1cccnc1)c1ccc(Cl)c(Cl)c1 | . | . | -0.3 | . | . | 5
CCN(CC)CCN(Cc1cc2cc(C)c(C)cc2[nH]c1=O)C(=S)NCc1ccco1 | 60* | -87 | -0.88 | . | . | 5
COc1ccc(NC(=S)N(CCN(C)C)Cc2cccs2)cc1 | 7 | . | -0.13 | . | . | 5
CCN(CC)S(=O)(=O)c1ccc(NC2=NS(=O)(=O)c3ccccc32)cc1 | -2 | 6 | 0.0052 | 99 | 97 | 2
Cc1ccc2nc(-c3ccccc3)c(CN3CCN(c4ccccc4F)CC3)n2c1 | 80* | 11 | -0.03 | . | . | 0
Cc1nc(SCC(=O)NNC(=O)c2cccs2)[nH]c(=O)c1C | 0 | 25 | -0.12 | . | . | 3
O=C(O)c1cccc(N2C(=O)C3C4C=CC(C4=C(c4ccccc4)c4ccccc4)C3C2=O)c1 (stereo unspecified) | -1 | 55 | -1.6 | . | . | -7
c1cncc(Nc2nc(-c3ccncc3)cs2)c1 | 7 | 4 | -0.0054 | 85 | 92 | -5
CCOc1ccc(NC(=O)CC2C(=O)N(c3ccccc3)C(=O)N2CCc2cccs2)cc1 (stereo unspecified) | 66* | -26 | -0.082 | 76 | 78 | -1
COc1ccc(C2=NOC(COc3ccc([N+](=O)[O-])cc3)C2)cc1 (stereo unspecified) | . | . | -1.1 | . | . | 4
N=c1c2c(ncn1Cc1ccco1)Oc1c(ccc3ccccc13)C2c1ccccc1 (stereo unspecified) | 57* | -24 | 0.29 | 1.6* | 1.3* | 4
O=C(c1ccc2c(c1)OCO2)C1CCCN(Cc2cc(F)ccc2-n2cccn2)C1 (stereo unspecified) | 40 | . | 0.16 | . | . | -5
COc1ccc(-c2csc(-c3[nH]cnc3N)n2)cc1 | 96* | -73 | -1.1 | . | . | 5
Cc1cc(C(=O)CSc2nnnn2C)c(C)n1CCc1ccc(F)cc1 | -3 | -126 | . | 79 | 83 | -1
CCOC(=O)c1cnc2c(N=Nc3cccc(Cl)c3)c(N)nn2c1N | -6 | 0 | . | 2.5* | 3.4* | -1
CCN(c1ccccc1)S(=O)(=O)c1ccc(C(=O)OC(C)C(=O)NCCC2=CCCCC2)cc1 (stereo unspecified) | 96* | 5 | . | 91 | 92 | 3
O=C(NC1CCCCC1)C(c1ccncc1)N(Cc1ccc2c(c1)OCO2)C(=O)c1cnsn1 (stereo unspecified) | -1 | 31 | -0.074 | 85 | 87 | 2
CCn1c(SC)nnc1-c1sc2cc(Cl)ccc2c1Cl | 87* | -290 | -1.3 | 83 | 77 | -8
CCN1CCN(c2cc(C)c3cc(NC(=S)NCc4cccs4)ccc3n2)CC1 | 99* | . | -0.12 | . | . | 1
CCN(CC)S(=O)(=O)c1cc(C(=O)N2CCc3ccccc32)ccc1Cl | 75* | -30 | 0.035 | 40 | 27 | -2
CC(=O)O/N=C(\N)c1cnn2c(C(F)(F)F)cc(C(F)(F)F)nc12 | . | . | . | . | . | 3
COc1ccc(C(=O)/C(=C/O)N=Nc2ccc(F)cc2)cc1 | 61* | . | -0.79 | . | . | -1
Cc1ccc(S(=O)(=O)NC(C)(C)CSc2ncccn2)cc1 | -2 | -33 | 0.82 | . | . | -3
